High-throughput results from PubChem BioAssay.
Hits are enriched below; roughly 3.8% of the tested compounds scored in any of these assays.
ADAM17 inh: inhibits human ADAM17. 370,000 compounds, 0.83% hits. inhibition, % at 6.95 µM. P78536. recombinant ADAM17, EDANS/DABCYL FRET peptide cleavage;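 active means inhibition above the mean of compounds lying between control limits plus 3 SD, set per campaign, cut at about 8.5% in these data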
FGF22 binding: FGF22 (human) thermal shift binding | Q9HCT0 | recombinant FGF22 thermal shift, SYPRO orange fluorescence; percent of sucrose octasulfate shift, DMSO zero | activity (Tm shift, normalised), % at 9.99 µM | 340,000 compounds, 1.5% hits;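 active means mean Tm shift, scaled 0 neutral to 100 positive control, at about 1.3% or above, every replicate too, limit read from the data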
KLK7 zymogen act: proKLK7 (human) activation, primary screen | P49862 | purified proKLK7, EDANS-DABCYL substrate fluorescence; 100% is mature enzyme control, 0% vehicle | activation, % at 7 µM | 370,000 compounds, 0.9% hits | AID 652039;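 active means activation above the mean of all tested compounds plus 3 SD, computed per campaign excluding outliers beyond control limits, cut at about 13% in these data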
ADAM10 inh: inhibits human ADAM10; AID 720582; 370,000 compounds, 0.62% hits; recombinant ADAM10, EDANS/DABCYL FRET peptide cleavage, 3 h; inhibition, % at 7 µM;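 active means inhibition above a per-campaign cutoff equal to the mean of compounds falling between control-based bounds plus 3 SD, cut at about 20% in these data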
Target sequence (O14672 214-748 limits assumed): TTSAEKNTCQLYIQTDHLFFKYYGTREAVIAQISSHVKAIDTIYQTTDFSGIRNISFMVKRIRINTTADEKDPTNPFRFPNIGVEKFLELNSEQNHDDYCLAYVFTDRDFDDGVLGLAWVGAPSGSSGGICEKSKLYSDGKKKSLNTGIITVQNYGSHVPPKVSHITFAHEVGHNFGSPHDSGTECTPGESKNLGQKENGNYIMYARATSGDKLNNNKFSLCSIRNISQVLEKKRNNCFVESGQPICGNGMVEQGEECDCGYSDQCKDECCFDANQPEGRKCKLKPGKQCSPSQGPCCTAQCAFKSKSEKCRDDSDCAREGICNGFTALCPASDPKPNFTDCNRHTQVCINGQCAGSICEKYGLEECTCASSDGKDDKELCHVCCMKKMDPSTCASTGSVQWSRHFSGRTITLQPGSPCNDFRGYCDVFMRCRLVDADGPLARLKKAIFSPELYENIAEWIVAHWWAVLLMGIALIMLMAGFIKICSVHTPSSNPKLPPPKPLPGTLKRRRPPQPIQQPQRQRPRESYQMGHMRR
rRNA inh HTS: inhibitors of bacterial rRNA selective over humanized ribosomes; E. coli WT GFP vs humanized-ribosome RFP mutants, fluorescence, 24 h; active compounds read low; DMSO median 0, no signal -100; GFP signal change (wild-type ribosome), % (no concentration beside the values); 350,000 compounds, 1.6% hits; AID 720706;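 active means significant combined selectivity score with lowered wild-type GFP, culture density cut under 30%, mutant RFP and density less affected; inactive means any of these conditions unmet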
KLK7 act conf: confirmation of human kallikrein-7 zymogen activators. 3,200 compounds, 68% hits. AID 686949. activation, % at 7 µM. shares compounds with KLK7 zymogen act. purified proKLK7, EDANS-DABCYL substrate fluorescence; scaled: vehicle 0, mature enzyme 100;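 active means activation, as change over the incubation, above the mean of all tested compounds plus 3 SD, cut at about 13% in these data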
EDANS-DABCYL int: fluorescence interference counter-screen for KLK7 activators. EDANS-DABCYL substrate fluorescence interference, no enzyme, 4 h; solvent 0%, active enzyme control 100%. activation, % at 7 µM. 3,200 compounds, 80% hits. shares compounds with KLK7 zymogen act;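 active means activation above the all-compound mean plus 3 SD, ignoring values outside control-based bounds, cut at about 4.8% in these data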;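 further: value is the 4 h activation minus the activation read at time zero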
EDANS interf: counter-screen for kallikrein-7 activators: EDANS-DABCYL interference, dose response; shares compounds with KLK7 zymogen act; EDANS-DABCYL peptide fluorescence interference, no enzyme; EC50, µM; 250 compounds, 20% hits;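 active means compounds that raise the fluorescence signal in this interference counterscreen, with EC50 at or below 10 µM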;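 further: intact quenched peptide substrate alone read at 355 nm excitation and 520 nm emission; signal is fluorescence gain from T0 to T4 after four hours at room temperature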
Numbers stand for hits; – = inactive; · = no result shown.

SMILES	ADAM17 inh	FGF22 binding	KLK7 zymogen act	ADAM10 inh	rRNA inh HTS	KLK7 act conf	EDANS-DABCYL int	others
CCCCOc1ccc(/C=C/C(=O)NCCc2nc3ccccc3[nH]2)cc1	–	·	–	–	–	·	·
COc1cc2cc(C(N)=O)c(N)nc2cc1OC	–	·	73	–	·	65	69
COc1ccccc1OCC(=O)NCCc1nc2ccccc2[nH]1	–	·	–	–	·	·	·
C[C@H](CO)N1C[C@H](C)[C@H](CN(C)Cc2ccc(Cl)c(Cl)c2)Oc2c(NS(C)(=O)=O)cccc2C1=O	·	–	·	·	–	·	·
CCOC(=O)c1ccc(Oc2c(C)oc3c(CN4CCN(C)CC4)c(O)ccc3c2=O)cc1	–	·	119	–	·	76	70
CCCCc1cc(=O)oc2c3c(cc(OCC(=O)N4CCC[C@H]4C(=O)O)c12)OC(C)(C)CC3	–	–	52.6	–	·	57.0	62.4
Cc1ccc(S(=O)(=O)N2C[C@H]3[C@H]4C(=O)N(c5ccccc5)C(=O)[C@H]4C[C@H](OC(=O)NC4CC4)[C@@]3(O)C2)cc1	–	–	–	–	–	·	·
CCC1(C)Cc2ccccc2-c2nc(NCCO)n(-c3ccccc3)c(=O)c21 (stereo unspecified)	–	·	26	–	·	–	–
Cc1cccc(C2Nc3ccccc3C(=O)N2CCc2ccccc2)n1 (stereo unspecified)	–	·	20.9	–	–	–	10.6
COCCN(C(=O)Cc1cccs1)c1nnc(-c2ccncc2)s1	–	·	17	–	·	40	42
COc1cccc(N2CC(=O)N(NC(=O)c3sc4nc(C)cc(C)c4c3N)CC2=O)c1	–	–	56	–	–	16	22
CCNC(=O)C[C@@H]1CC[C@@H]2[C@H](COc3ccc(NC(=O)Nc4ccc(Cl)cc4)cc3C(=O)N2C)O1	·	–	·	·	–	·	·
O=C(C[C@@H]1C[C@@H]2c3cc(NC(=O)C4CCC4)ccc3O[C@@H]2[C@@H](CO)O1)NCc1ccc2c(c1)OCO2	·	–	·	·	–	·	·
CO[C@@H]1CN(C)C(=O)c2cc(NC(=O)C3CCC3)ccc2OC[C@@H](C)N(Cc2ccncc2)C[C@H]1C	·	–	·	·	–	·	·
C[C@@H]1CN([C@H](C)CO)S(=O)(=O)c2ccc(C#CCC3CCCC3)cc2O[C@@H]1CN(C)C	·	–	·	·	–	·	·
COc1ccc(NC(=O)N[C@H]2CC[C@H](CCn3cc(C4(O)CCCC4)nn3)O[C@@H]2CO)cc1	·	–	·	·	–	·	·
Cc1cccc(C2=NN(c3ccccc3)[C@@H](C(=O)N3CCOC3=O)[C@@H]2C)c1	–	–	26	–	–	114	70
COc1ccc(OCCC(=O)OCC(=O)Nc2cccc(S(=O)(=O)N3CCOCC3)c2)cc1	–	–	–	–	–	·	·
O=c1[nH]c(=O)c2nc(-c3ccc(Cl)cc3)cnc2[nH]1	–	–	57	–	–	70	69
CCNC(=O)C[C@@H]1CC[C@@H]2[C@H](COC[C@@H](O)CN2C(=O)c2cc(Cl)cc(Cl)c2)O1	·	–	·	·	–	·	·
O=c1cc(CN2CCN(S(=O)(=O)c3ccc4c(c3)OCCO4)CC2)c2ccc(O)cc2o1	–	·	43	–	·	62	67
Cc1noc(C)c1S(=O)(=O)Nc1ccc2c(c1)C(=O)N([C@H](C)CO)C[C@H](C)[C@@H](CN(C)S(=O)(=O)c1cccs1)O2	·	–	·	·	–	·	·
COc1cc2cc(C(=O)N3CCN(Cc4ccc5c(c4)OCO5)CC3)[nH]c2cc1OC	–	–	–	–	–	·	·
Cc1ccc(C(=O)Nc2ccc3nccnc3c2)cc1	–	·	13	–	·	45	38	EDANS interf=9.2
COc1ccc(S(=O)(=O)NCCc2cn3nc(C)c(C)nc3n2)cc1	–	–	32.0	–	–	71.1	76.8
SMILES	ADAM17 inh	FGF22 binding	KLK7 zymogen act	ADAM10 inh	rRNA inh HTS	KLK7 act conf	EDANS-DABCYL int	others
CCC(=O)N1CC[C@@H]2[C@H]1c1cc(C#Cc3cccc(OC)c3)ccc1N[C@@H]2CO	·	·	·	·	–	·	·
C[C@H]1CN([C@@H](C)CO)S(=O)(=O)c2ccc(-c3cncnc3)cc2O[C@H]1CN(C)C(=O)CC1CC1	·	–	·	·	–	·	·
CCOC(=O)c1[nH]c2ccc(OC)cc2c1NC(=O)CCN1CCSCC1	–	–	17	–	–	–	10
COc1ccc(O)c(C(=O)c2cnn(C(=O)c3cc(C)oc3C)c2)c1	–	·	40	–	·	174	144
COC(=O)c1ccc2c(C)c(C(C)(C)O)[nH]c2c1	–	–	27.6	–	–	66.8	63.5
COc1ccccc1[C@@H]1C(c2cccc(Cl)c2)=NN(c2ccc(Br)cc2)[C@H]1C(=O)N1CCOC1=O	–	–	–	–	–	·	·
CO[C@H]1CN(C)C(=O)c2cc(NS(=O)(=O)c3ccccc3F)ccc2OC[C@H](C)NC[C@H]1C	·	–	·	·	–	·	·
CCC1(O)C(=O)OCc2c1cc1n(c2=O)Cc2cc3cc(O)ccc3nc2-1 (stereo unspecified)	–	–	64	–	·	74	77
Cc1ccc(CNC(=S)Nc2cc(C(=O)O)ccc2C)cc1	–	–	–	–	–	·	·
C[C@H](CO)N1C[C@H](C)[C@H](CN(C)S(=O)(=O)c2ccc(F)cc2)OCCCC[C@H](C)Oc2ccc(NC(=O)Nc3ccccc3)cc2C1=O	·	–	·	·	–	·	·
Nc1nc2ncccc2cc1C(=O)NC1CCCCC1	–	–	24	–	–	20	25
CC(=O)Oc1ccc2c(C)c(CC(=O)N3CCN(C(=O)C4COc5ccccc5O4)CC3)c(=O)oc2c1C (stereo unspecified)	–	–	155	–	–	344	368
CCc1cc2c(COC(=O)c3cccc(NS(C)(=O)=O)c3)cc(=O)oc2cc1O	–	–	54	–	–	62	55
CC[C@]12c3[nH]c4cc(-c5ccco5)ccc4c3CCN1C(=O)[C@@H](CC(=O)NCCCn1ccnc1)C[C@@H]2C(=O)N1CCN(C(=O)c2ccco2)CC1	–	–	97.1	–	–	130.8	130.0
COC(=O)N/N=C/c1cn(Cc2c(Cl)cccc2Cl)c2ccccc12	–	–	–	–	–	·	·
C[C@H](NC(=O)C[C@@H]1C[C@@H]2c3cc(NS(C)(=O)=O)ccc3O[C@@H]2[C@H](CO)O1)c1ccccc1	·	–	·	·	–	·	·
COc1ccccc1NC(=O)Nc1nc(CC(=O)Nc2ccc(OC)c(OC)c2)cs1	–	–	–	–	–	·	·
CC(=O)c1c(O)c(C)c(O)c2c1OC1=CC(=O)/C(=C(/C)N)C(=O)C12C (stereo unspecified)	–	–	–	–	–	·	·
COc1ccc(Cl)c2sc(N3CCN(C(=O)c4ccco4)CC3)nc12	–	–	–	–	–	·	·
O=C(Cn1cc(C(=O)C(F)(F)F)c2ccccc21)Nc1ccccc1F	–	–	–	–	–	·	·
CN1CCN(C(=O)CCN2C(=O)/C(=C\c3ccc(F)cc3)SC2=S)CC1	–	–	–	–	–	·	·
N#Cc1ccc(-c2ccc3c(c2)[C@@H]2[C@@H](CCN2C(=O)c2ccc(F)cc2)[C@@H](CO)N3)cc1	·	–	·	·	–	·	·
